The supplement of paper PMC8975748
± gives the standard deviation of the averaged measurements.

Assays:
[1] = tested on: Saccharomyces cerevisiae BY4741 SeMeCo community; assay: mean cell size (pixel area) (pixels); higher = larger cells; settings: 10 µM; 24 h; SM minimal medium
Method in brief: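 A fluorescent Saccharomyces cerevisiae BY4741 community carrying four plasmids was used, with each plasmid complementing one auxotrophy and bearing a fluorescent marker. An overnight preculture at OD600 = 1.0 was diluted to OD600 = 0.3, and 70 µl went into 384-well plates acoustically predosed with drug (final 10 µM) in SM medium for 24 h. After paraformaldehyde fixation, cells were imaged by automated confocal microscopy and analysed in Harmony, giving the mean cell pixel area per well. Each value is the average of 3 replicates. Same SeMeCo high-content imaging drug screen: Selleck FDA-approved drugs at 10 µM, 24 h in SM medium, 384-well plates, 3 replicates.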

[2] = tested on: Saccharomyces cerevisiae BY4741 SeMeCo community; assay: z-score of prototroph abundance vs DMSO median; higher = larger share of this subpopulation than in DMSO controls; settings: 10 µM; 24 h; SM minimal medium; subpopulation (auxotrophy): Prototroph
Method in brief: (§1)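 Subpopulation abundance was reported as a z-score against the median of vehicle wells. The Saccharomyces cerevisiae BY4741 community, carrying four plasmids that each restored one auxotrophy and encoded a distinct fluorescent protein, was grown 24 h in minimal SM medium in 384-well plates holding library drugs at 10 µM final. Cells were paraformaldehyde-fixed and imaged by automated confocal microscopy, with single-auxotroph fluorescent strains used for thresholds and autofluorescence correction.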

[3] = tested on: Saccharomyces cerevisiae BY4741 SeMeCo community; assay: z-score of subpopulation abundance vs DMSO median, subpopulation auxotrophic for M; higher = larger share of this subpopulation than in DMSO controls; settings: 10 µM; 24 h; SM minimal medium; subpopulation (auxotrophy): M
Method in brief: as §1

[4] = tested on: Saccharomyces cerevisiae BY4741 SeMeCo community; assay: z-score of subpopulation abundance vs DMSO median, subpopulation auxotrophic for L; higher = larger share of this subpopulation than in DMSO controls; settings: 10 µM; 24 h; SM minimal medium; subpopulation (auxotrophy): L
Method in brief: as §1

[5] = tested on: Saccharomyces cerevisiae BY4741 SeMeCo community; assay: z-score of subpopulation abundance vs DMSO median, subpopulation auxotrophic for U; higher = larger share of this subpopulation than in DMSO controls; settings: 10 µM; 24 h; SM minimal medium; subpopulation (auxotrophy): U
Method in brief: as §1

[6] = tested on: Saccharomyces cerevisiae BY4741 SeMeCo community; assay: z-score of subpopulation abundance vs DMSO median, subpopulation auxotrophic for H; higher = larger share of this subpopulation than in DMSO controls; settings: 10 µM; 24 h; SM minimal medium; subpopulation (auxotrophy): H
Method in brief: as §1

[7] = tested on: Saccharomyces cerevisiae BY4741 SeMeCo community; assay: z-score of subpopulation abundance vs DMSO median, subpopulation auxotrophic for LU; higher = larger share of this subpopulation than in DMSO controls; settings: 10 µM; 24 h; SM minimal medium; subpopulation (auxotrophy): LU
Method in brief: as §1

[8] = tested on: Saccharomyces cerevisiae BY4741 SeMeCo community; assay: z-score of subpopulation abundance vs DMSO median, subpopulation auxotrophic for LM; higher = larger share of this subpopulation than in DMSO controls; settings: 10 µM; 24 h; SM minimal medium; subpopulation (auxotrophy): LM
Method in brief: as §1

[9] = tested on: Saccharomyces cerevisiae BY4741 SeMeCo community; assay: z-score of subpopulation abundance vs DMSO median, subpopulation auxotrophic for HM; higher = larger share of this subpopulation than in DMSO controls; settings: 10 µM; 24 h; SM minimal medium; subpopulation (auxotrophy): HM
Method in brief: as §1

[10] = tested on: Saccharomyces cerevisiae BY4741 SeMeCo community; assay: z-score of subpopulation abundance vs DMSO median, subpopulation auxotrophic for UM; higher = larger share of this subpopulation than in DMSO controls; settings: 10 µM; 24 h; SM minimal medium; subpopulation (auxotrophy): UM
Method in brief: as §1

[11] = tested on: Saccharomyces cerevisiae BY4741 SeMeCo community; assay: z-score of subpopulation abundance vs DMSO median, subpopulation auxotrophic for HL; higher = larger share of this subpopulation than in DMSO controls; settings: 10 µM; 24 h; SM minimal medium; subpopulation (auxotrophy): HL
Method in brief: as §1

[12] = tested on: Saccharomyces cerevisiae BY4741 SeMeCo community; assay: z-score of subpopulation abundance vs DMSO median, subpopulation auxotrophic for HLU; higher = larger share of this subpopulation than in DMSO controls; settings: 10 µM; 24 h; SM minimal medium; subpopulation (auxotrophy): HLU
Method in brief: as §1

[13] = tested on: Saccharomyces cerevisiae BY4741 SeMeCo community; assay: z-score of subpopulation abundance vs DMSO median, subpopulation auxotrophic for HLM; higher = larger share of this subpopulation than in DMSO controls; settings: 10 µM; 24 h; SM minimal medium; subpopulation (auxotrophy): HLM
Method in brief: as §1

[14] = tested on: Saccharomyces cerevisiae BY4741 SeMeCo community; assay: z-score of subpopulation abundance vs DMSO median, subpopulation auxotrophic for HUM; higher = larger share of this subpopulation than in DMSO controls; settings: 10 µM; 24 h; SM minimal medium; subpopulation (auxotrophy): HUM
Method in brief: as §1

[15] = tested on: Saccharomyces cerevisiae BY4741 SeMeCo community; assay: z-score of subpopulation abundance vs DMSO median, subpopulation auxotrophic for LUM; higher = larger share of this subpopulation than in DMSO controls; settings: 10 µM; 24 h; SM minimal medium; subpopulation (auxotrophy): LUM
Method in brief: as §1

[16] = tested on: Saccharomyces cerevisiae BY4741 SeMeCo community; assay: z-score of subpopulation abundance vs DMSO median, subpopulation auxotrophic for HLUM; higher = larger share of this subpopulation than in DMSO controls; settings: 10 µM; 24 h; SM minimal medium; subpopulation (auxotrophy): HLUM
Method in brief: as §1

[17] = tested on: Saccharomyces cerevisiae BY4741 SeMeCo community; assay: z-score of subpopulation abundance vs DMSO median, subpopulation auxotrophic for HU; higher = larger share of this subpopulation than in DMSO controls; settings: 10 µM; 24 h; SM minimal medium; subpopulation (auxotrophy): HU
Method in brief: as §1

SMILES	mean cell size [1]	z-score of prototroph abundance [2]	z-score of subpopulation abundance [3]	z-score of subpopulation abundance [4]	z-score of subpopulation abundance [5]	z-score of subpopulation abundance [6]	z-score of subpopulation abundance [7]	z-score of subpopulation abundance [8]	z-score of subpopulation abundance [9]	z-score of subpopulation abundance [10]	z-score of subpopulation abundance [11]	z-score of subpopulation abundance [12]	z-score of subpopulation abundance [13]	z-score of subpopulation abundance [14]	z-score of subpopulation abundance [15]	z-score of subpopulation abundance [16]	z-score of subpopulation abundance [17]
CN1CCCN=C1/C=C/c1cccc(O)c1 [Oxantel Pamoate]	12.6 ± 0.29	1.15	1.17	-0.58	-1.1	0.29	-0.45	-0.51	-0.6	-1.73	-0.28	-0.35	-0.2	-1.13	-1.13	-0.41	
N[C@@H](CCC(=O)O)C(=O)O [(S)-Glutamic acid]	12.1 ± 0.22	0.18	-0.4	0.52	0.05		-0.36	0.15	-0.08	-0.63	-0.27	-0.63	0.07	-0.56	-0.99	0.06	
O=c1c(-c2ccc(O)cc2)coc2c([C@@H]3O[C@H](CO)[C@@H](O)[C@H](O)[C@H]3O)c(O)ccc12 [Puerarin]	12.55 ± 0.11	-0.2	0.72	-0.61	0.36	0.2	-0.47	-0.04	1.09	0.39	0.23	0.12	1.18	-0.25	-1.14		0.41
CC[C@H]1OC(=O)[C@H](C)[C@@H](O[C@H]2C[C@@](C)(OC)[C@@H](O)[C@H](C)O2)[C@H](C)[C@@H](O[C@@H]2O[C@H](C)C[C@H](N(C)C)[C@H]2O)[C@](C)(O)C[C@@H](C)C(=O)[C@H](C)[C@@H](O)[C@]1(C)O [Erythromycin]	12.3 ± 0.15		0.24	1.96	-1.28	1	0.03	1.38	0.91	-0.8	2.42	1	0.66	-0.16	1.19	0.28	
CCCCOC(=O)c1ccc(O)cc1 [Butylparaben]	12.3 ± 0.29		-0.57	-0.62	-0.7	-1.64	-1.79	-0.49	-1.19	-1.24	-0.99	-1.3	-0.41	-1.38	-0.62	0.07	
Cc1nc(C)c(Cl)c(O)c1Cl [Clopidol]	12.22 ± 0.083	0.11	-0.51	0.46	-0.09	0.6	0.07	-0.19	-0.62	-0.13	0.28	-0.09	0.14	-0.08	-0.04		-0.28
CC#C[C@]1(O)CC[C@H]2[C@@H]3CCC4=CC(=O)CCC4=C3[C@@H](c3ccc(N(C)C)cc3)C[C@@]21C [Mifepristone]	12.3 ± 0.19		0.43	1.02	-0.36	1.2	0.63	0.79	1.66	0.64	1.2	0.41	0.44	1.71	0.67	-0.67	
CCOC(=O)C1=C(C)NC(C)=C(C(=O)OCC)C1c1ccccc1/C=C/C(=O)OC(C)(C)C [Lacidipine]	12.5 ± 0.14	0.54	3.48	1.08	-3.36	1.2	-2.51	1.6	1.9	-2.61	-0.42	-0.94	1.17	-0.96	-1.16		-2.93
CC1=C(C(=O)OCCN(Cc2ccccc2)c2ccccc2)C(c2cccc([N+](=O)[O-])c2)C(P2(=O)OCC(C)(C)CO2)=C(C)N1 (centres undefined) [Efonidipine]	12.6 ± 0.14	-1.56	0.03	0.97	0.34	1.79	1.04	2.26	1.87	0.8	0.79	1.2	1.02	1.54		1.4	
CC1=Nc2ccc(Cl)cc2S(=O)(=O)N1 [Diazoxide]	12.4 ± 0.1	0.72	-0.76	-0.67	0.16	-0.86	-0.67	-1.03	-0.62	-0.03	-0.72	-0.88	-1.55	-0.41	-0.9	-1.32	
NC(=O)Cc1cccc(C(=O)c2ccccc2)c1N [Nepafenac]	12.3 ± 0.27	0.25	0.62	1.39	-1.24	-0.38	-0.55	1.58	0.5	-0.53	0.69	0.04	-0.23	-0.01	0.29		-1.05
CC(N)C12CC3CC(CC(C3)C1)C2 (centres undefined) [Rimantadine]	12.5 ± 0.14	-1.12	0.39	0.04	0.97	0.34	0.71	0.09	0.19	1.1		0.68	0.47	0.67	0.08	-0.32	
CC(=O)OCC[N+](C)(C)C [Acetylcholine iodide]	12.42 ± 0.1	1.05	-0.32	-0.73		-0.21	-0.57	-0.62	-1.48	-0.32	-0.89	0.05	-1.52	-0.36	-1.27	-1.3	
CCOC(=O)C1=C(COCCN)NC(C)=C(C(=O)OC)[C@@H]1c1ccccc1Cl [Levamlodipine]	12.5 ± 0.2	3.33	5.72	1.13		2.66	-6.47	3.35	4.13	-8.09	2.19	-3.25	1.82	-5.45		-1.12	-6.75
Nc1ccc(S(=O)(=O)c2ccc(N)cc2)cc1 [Dapson]	12.5 ± 0.26		0.68	0.59			0.91	0.51	0.93	0.45	0.32	0.22	-0.14	0.6	0.92	0.06	
